40 sequences from the supplement of paper PMC6555819 can be followed below.

The assay has as its system VDR:RXRa (NR concentration 270 nM, RXRa partner concentration 90 nM). In words: PBM binding z-score (relative to random genomic background probes); higher = stronger binding; sequences stand for … in GC…GCGATTGACAGCGTAGAATGAAGG
As to the method:
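Protein-binding microarray (Agilent 4x180K custom design, double-stranded 60-nt probes: 5' GC cap, 34-nt variable region, 24-nt constant primer region; full probe sequence given). Purified or IVT nuclear receptor:RXRα heterodimers (3:1 NR:RXRα, mostly 270:90 nM) or homodimers were incubated for 1 h in PBS with 2% milk and no ligand, then detected with Alexa488 antibodies. Fluorescence from o1-orientation probes (~5 replicates averaged) was converted to z-scores against 500 random hg19 background probes. Variable regions are seed direct-repeat (DR0–DR5) sites, all their single-nucleotide variants and half-site ablations.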
Consider CCTGCTAGGTCATGGTCAGCGAATCTACAGTATG, for which the PBM binding z-score came to 1.5.
The result for TAGCCTAGGTCATTCAGGGGCAAGTATAGAAAGC reads 5.23.
ATCGAAAGGTCCAAGGTGAGTATACCCACCCGAA yielded a PBM binding z-score of 0.423.
The figure for CCTACTGGGCCATTCAGAGGTCAATGATCATATG is 3.4; for CTCGAAAGGTCGTGCTCAGATGAGTATACCAAAC it is 3.09.
The result for CCTACTGGGCCACTAAAGGTCATTGATTCAGTGA reads 4.05; that for TCTATTAGTTGATTAGGGCAACCGAAACAGCGGA, 0.711; that for CGAACGAGGTCATGAGTTGATAGCAAATGCCGAT, 5.57.
Regarding CGTTCAAGGTCAAAGGTCAGTGAAGAGATGACGG, the PBM binding z-score was determined as 6.9.
The figure for CCTACTGGACCAAGGTCATTGATCAGTCAAAGCA is 3.44; for ATCGAAAGGTCCACGAGGTGAGTATACACCGTTT it is 1.22.
The figure for CCTACTGGGCCGTTCAGAGGTCATTGATCATATG is 3.58; for CGTCCAAGGTTAAGGTCAGTGAAAGAGACTCGAA it is 2.5; for CGTCAAACTTCAACTAAGGTAACGTAAAGCACGC it is 0.382.
The figure for TATCAAAGTTCAAAGGTAACGTAAGTATCCACAC is 5.28; for CGAACTAGGTCATTGACAGGACAGTGGATAGTAA it is 2.15; for ATATGTAGGTTAGCTGGGGTCATTCACACTAGGC it is 6.32.
With TCTAGTTGGTCACGGAGGTCACAAACGACGGGTA, the PBM binding z-score was determined as 5.62.
CCTAGTTGGTCAAGGTCACACCCGCTATAGGTAC had a PBM binding z-score of 3.99.
The figure for AGAATGAGGTTAAACGTAGATCAGGGAAGAAAGT is 2.03.
The result for AATACAGGGTCACGAGGCCAGAGTAGGTACGAAT reads 5.41; that for TATAAAGGGTCAAAGGCCAGAGTACGAATGTCGA, 4.86.
The figure for AATACAGGGTGACTAGGCCAGAGTAGGTACGAAT is 0.257; for CGTCAAAGGTCAATGCTAGGTCAGTGAAAGCATT it is 6.01.
On to TCGCCTAGGTCATGGGCCAGTATACCACGCGAAC, for which the PBM binding z-score was 2.09.
The result for CCTACTGGTCCAAGGTCATTGATCAGTCAAAGCA reads 3.79; that for CGAACTAGGTCAAGGGACAGTGAAAGGCGACGTA, 0.899.
The figure for ATCGAAAGGTCATGAGGTGAGTATACAGAAAGGC is 5.78; for GATACAGGGTCAAGGTCAGAGTACGCGTATTGAT it is 5.53; for CGTCAAAGGTCAAGGTAACGTAACAGAAAGCAGC it is 5.13.
The figure for TACCCTAGGTCATGGGCCAGTATACCACGCGAAC is 2.67; for TCTAGTTGGTCACGGAGGACACACACGACGGGTA it is 2.67; for TGAATGAGGTTAAATATCAGGGAACGTGGCGTCG it is 1.54.
As to TAGCCGAGGTCATTCAGGGGCCAGTATAGAAAGC, the PBM binding z-score stood at 5.89.
In turn, CGAACGAGGTCATTGACAGGACAGTGAATAGTAA displayed a PBM binding z-score of 5.64.
CCTACTGGGCCAAAGGTGATTGATTCCAATGCTC yielded a PBM binding z-score of 0.0696.
Regarding AGTCAAACTTCAGGACGAGGTAACGTAAAGCACG, the PBM binding z-score was -0.131.
The sequence GGAACGAGGTCAAAGTTGATAGCATCTGTCGACG showed a PBM binding z-score of 5.81.
Sequence CCAGACAGGTGAGAAGGTAACTCAGCCTCGATTA returned a PBM binding z-score of 0.116.
The result for CCTACTGGGCCATTCAGAGGGCATTGATCATATG reads 0.0939.
